About 79,000 compounds went through this panel and 15% of them were active in at least one assay; those are over-represented in the sample as a whole. Calls of active or inactive are those of the source. Cut-off read from the data, not from the text of the source: active = growth inhibition above about 70%; inactive = the rest.
Tests used:
[1] = NCI Yeast Anticancer Drug Screen. Data for the rad50 strain (AID 155);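 note: 0% = growth of vehicle-only cultures of the same strain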; details: S. cerevisiae rad50 strain growth inhibition, stronger effect = higher value
Procedure, shortened: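 Compounds were tested on a yeast strain with an engineered DNA damage repair alteration; the reported value is growth inhibition normalised to vehicle treatment.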

[2] = NCI Yeast Anticancer Drug Screen. Data for the mec2-1 strain (AID 157); details: S. cerevisiae mec2-1 strain, stronger effect = higher value
Procedure, shortened: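 Mutant yeast (mec2-1) grown with compound; growth inhibition relative to vehicle control reported.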

[3] = NCI Yeast Anticancer Drug Screen. Data for the sgs1 mgt1 strain (AID 161);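 note: 0% = growth of cultures given vehicle only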; details: S. cerevisiae sgs1 mgt1 strain, stronger effect = higher value
Procedure, shortened: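 Yeast cells carrying a defined DNA-repair defect were exposed to test compounds. Growth inhibition was measured relative to vehicle-treated controls.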

[4] = NCI Yeast Anticancer Drug Screen. Data for the cln2 rad14 strain (AID 165);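 note: 0% = growth equal to vehicle treated cultures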; details: S. cerevisiae cln2 rad14 strain, stronger effect = higher value
Procedure, shortened: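 Readout is yeast growth inhibition versus vehicle-treated controls, using a strain with cln2 and rad14 alterations exposed to compound.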

[5] = NCI Yeast Anticancer Drug Screen. Data for the bub3 strain (AID 167); details: S. cerevisiae bub3 mutant strain, stronger effect = higher value
Procedure, shortened: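 Growth of a checkpoint-deficient yeast mutant is measured after compound exposure. Values represent inhibition relative to vehicle.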

[6] = NCI Yeast Anticancer Drug Screen. Data for the mlh1 rad18 strain (AID 175); details: S. cerevisiae mlh1 rad18 strain growth inhibition, stronger effect = higher value
Procedure, shortened: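 Genetically defined yeast (DNA repair-deficient) exposed to compounds; growth inhibition determined relative to vehicle.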

[7] = at 5.0 µM (retest, dose inferred, filed as 0.5)
[8] = at 50.0 µM (retest, dose inferred, filed as 5.0)

Measured: growth inhibition

O=C(O)c1ccc2cc3ccccc3cc2c1
active: [1]; at 50.0 µM 75.9%
inactive: [1]; [7] -16% | [1]; [8] 65% | [2]; [7] 5% | [2]; [8] 48% | [2]; at 50.0 µM 47.4% | [3]; [7] -10% | [3]; [8] 50% | [3]; at 50.0 µM 63% | [4]; [7] -49% | [4]; [8] 42% | [4]; at 50.0 µM 61.9% | [5]; [7] -29% | [5]; [8] 30% | [5]; at 50.0 µM 62.4% | [6]; [7] -24% | [6]; [8] 58% | [6]; at 50.0 µM 54.1%

CC(=O)c1c(O)c2ccc(Cl)cc2[nH]c1=O
inactive: [2]; [7] 36% | [2]; at 50.0 µM 14.7% | [4]; [7] 25% | [4]; [8] 59% | [4]; at 50.0 µM 31.5% | [5]; at 50.0 µM 38.2% | [6]; at 50.0 µM 66.7%
active: [1]; [7] 73% | [1]; [8] 90% | [1]; at 50.0 µM 79.2% | [2]; [8] 87% | [3]; [7] 79% | [3]; [8] 95% | [3]; at 50.0 µM 83.2% | [5]; [7] 71% | [5]; [8] 91% | [6]; [7] 72% | [6]; [8] 94%

Clc1ccc(SCCN2CCN(CCSc3ccc(Cl)cc3)CC2)cc1
inactive: [4]; [7] 54%
active: [1]; [7] 76% | [1]; [8] 98% | [1]; at 50.0 µM 83.2% | [2]; [7] 79% | [2]; [8] 99% | [2]; at 50.0 µM 77.9% | [3]; [7] 92% | [3]; [8] 99% | [3]; at 50.0 µM 94.2% | [4]; [8] 98% | [4]; at 50.0 µM 86.9% | [5]; [7] 85% | [5]; [8] 99% | [5]; at 50.0 µM 92.1% | [6]; [7] 88% | [6]; [8] 99% | [6]; at 50.0 µM 96.6%

O=C1CCC(Cc2ccccc2Br)C(=O)N1 (stereo unspecified)
active: [3]; [8] 92% | [3]; at 50.0 µM 97.2%
inactive: [1]; [7] -5% | [1]; [8] 10% | [1]; at 50.0 µM -10.8% | [2]; [7] -1% | [2]; [8] 6% | [2]; at 50.0 µM 36% | [3]; [7] 11% | [4]; [7] -4% | [4]; [8] 8% | [4]; at 50.0 µM -39.2% | [5]; [7] -4% | [5]; [8] 6% | [5]; at 50.0 µM -45.5% | [6]; [7] -7% | [6]; [8] 6% | [6]; at 50.0 µM 6.35%

O=c1oc2ccccc2c(O)c1/C=N\c1nc(-c2ccccc2)cs1
inactive: [1]; [7] 41% | [1]; at 50.0 µM 8.95% | [2]; [7] 42% | [2]; at 50.0 µM 16.4% | [3]; [7] 53% | [3]; at 50.0 µM 31.9% | [4]; [7] 36% | [4]; at 50.0 µM 36.6% | [5]; at 50.0 µM 17.1% | [6]; [7] 34%
active: [1]; [8] 99% | [2]; [8] 99% | [3]; [8] 100% | [4]; [8] 97% | [5]; [7] 81% | [5]; [8] 100% | [6]; [8] 99% | [6]; at 50.0 µM 91.8%

OC1(c2ccccc2)CCC2CCCCC2C1 (stereo unspecified)
inactive: [1]; [7] 3% | [1]; [8] 32% | [2]; [7] -4% | [2]; [8] 52% | [3]; [7] 2% | [3]; [8] 69% | [4]; [7] -10% | [4]; [8] 8% | [5]; [7] 4% | [5]; [8] 49% | [6]; [7] -14% | [6]; [8] 63%
active: [1]; at 50.0 µM 94.4% | [2]; at 50.0 µM 96.5% | [3]; at 50.0 µM 90.5% | [4]; at 50.0 µM 89.5% | [5]; at 50.0 µM 88.5% | [6]; at 50.0 µM 81.2%

Nc1ccccc1CC(c1c[nH]c2ccccc12)c1c[nH]c2ccccc12
inactive: [1]; [7] 4% | [1]; [8] 7% | [2]; [7] 1% | [2]; [8] 17% | [3]; [7] 1% | [3]; [8] 10% | [4]; [8] -7% | [5]; [7] 2% | [5]; [8] 26% | [6]; [7] 4% | [6]; [8] 27%
active: [1]; at 50.0 µM 94% | [2]; at 50.0 µM 95% | [3]; at 50.0 µM 94.4% | [4]; [7] 93% | [4]; at 50.0 µM 90.5% | [5]; at 50.0 µM 93% | [6]; at 50.0 µM 93.8%

C[N+]1(C)CCN(CCCN2c3ccccc3Sc3ccccc32)CC1
active: [6]; [8] 76%
inactive: [1]; [7] 0% | [1]; [8] 54% | [1]; at 50.0 µM 42.1% | [2]; [7] 8% | [2]; [8] 22% | [2]; at 50.0 µM 14.3% | [3]; [7] -222% | [3]; [8] 66% | [3]; at 50.0 µM 66.9% | [4]; [7] 4% | [4]; [8] 15% | [4]; at 50.0 µM 25.7% | [5]; [7] 5% | [5]; [8] 26% | [5]; at 50.0 µM 10.9% | [6]; [7] -5% | [6]; at 50.0 µM 56.9%

CC(/C=C/c1ccc(Cl)c(Cl)c1)=N\NC(N)=S
active: [2]; [8] 73% | [3]; [8] 76% | [3]; at 50.0 µM 82.9% | [4]; at 50.0 µM 77.2% | [5]; [8] 82% | [6]; [8] 81% | [6]; at 50.0 µM 80%
inactive: [1]; [7] 37% | [1]; [8] 69% | [1]; at 50.0 µM 61.2% | [2]; [7] 31% | [2]; at 50.0 µM 53.5% | [3]; [7] 48% | [4]; [7] 39% | [4]; [8] 41% | [5]; [7] 29% | [5]; at 50.0 µM 64.4% | [6]; [7] 61%

Sc1ccccc1C1N(Cc2ccc(Cl)cc2)CCCN1Cc1ccc(Cl)cc1
inactive: [1]; [8] 42% | [2]; [8] 69% | [2]; at 50.0 µM 55.6% | [4]; [8] 39% | [4]; at 50.0 µM 64% | [5]; [8] 63%
active: [1]; [7] 98% | [1]; at 50.0 µM 79.2% | [2]; [7] 100% | [3]; [7] 99% | [3]; [8] 84% | [3]; at 50.0 µM 86.8% | [4]; [7] 99% | [5]; [7] 99% | [5]; at 50.0 µM 81.8% | [6]; [7] 99% | [6]; [8] 73% | [6]; at 50.0 µM 79.6%

C/C(=N\NC(=S)Nc1ccc([N+](=O)[O-])cc1)c1nc2ncccc2[nH]1
active: [1]; [8] 71% | [1]; at 50.0 µM 72.3% | [2]; [8] 89% | [3]; [8] 70% | [4]; [8] 93% | [5]; [8] 95% | [5]; at 50.0 µM 75.5% | [6]; [8] 92%
inactive: [1]; [7] -8% | [2]; [7] -22% | [2]; at 50.0 µM 61% | [3]; [7] -14% | [3]; at 50.0 µM 62.2% | [4]; [7] 5% | [4]; at 50.0 µM 67.2% | [5]; [7] -35% | [6]; [7] 4% | [6]; at 50.0 µM 60.1%

O=C1C(=O)C(Cc2ccccc2)(c2ccccc2)C(=O)N1c1ccccc1 (stereo unspecified)
active: [3]; [8] 70%
inactive: [1]; [7] 0% | [1]; [8] 42% | [1]; at 50.0 µM 68.2% | [2]; [7] -3% | [2]; [8] 59% | [2]; at 50.0 µM 6.25% | [3]; [7] -2% | [3]; at 50.0 µM 54.6% | [4]; [7] 3% | [4]; [8] 22% | [4]; at 50.0 µM -9.8% | [5]; [7] -1% | [5]; [8] 52% | [5]; at 50.0 µM 10.3% | [6]; [7] 1% | [6]; [8] 62% | [6]; at 50.0 µM 40.4%

— PubChem BioAssay (NCI)
